Coupling enz: inhibits coupling enzyme system, counter-screen for aldolase hits. coupling enzyme system counterscreen, AmpLite Red fluorescence. activity change, negative = inhibition, % at 58.2 µM, hits read low. 290,000 tested, 0.67% active; in the data active means activity change below about -30%
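Compounds tested against the coupling enzymes alone at 57.5 uM final; readout was AmpLite Red fluorescence (525/598 nm) after 20 min at RT.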
NPSR antagonist: blocks cAMP signaling of the human neuropeptide S receptor; Q6W5P4; CHO-NPSR cells, cAMP TR-FRET, antagonist mode; Potency, µM (top dose mostly 38.3 µM), for the others: at the top dose activity change, negative = inhibition, most hits filed as inhibitors; 220,000 tested, 1% active; active means well fitted curve in the direction sought with a large enough effect; inconclusive means small, poorly fitted or top-dose-only effect, or another doubt; inactive means no such curve, though single readings can be large; an effect the other way counts as inactive or inconclusive; further: potency means the concentration at half of the fitted maximal effect; nearly all actives have a fitted effect of over 50% in size
ALDH1A1 block: ALDH1A1 (human) enzyme inhibition; P00352; Purified ALDH1A1, NADH fluorescence, propionaldehyde substrate; Potency, µM (titrated, usually from 75.3 µM), without a hit: top-dose activity, negative = inhibition, actives largely listed as inhibitors; 220,000 tested, 7.3% active;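 further: potency means the concentration at half of the fitted maximal effect; plate controls were no enzyme wells and a reference inhibitor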
KDM4E inh: inhibitors of human JMJD2E histone demethylase; AID 2147; 230,000 tested, 1.6% active; Potency, µM (titrated, usually from 57.1 µM), inactives show top-dose activity change, negative = inhibition, most hits filed as inhibitors; JMJD2E catalytic domain, FDH-coupled NADH fluorescence (FDH is formaldehyde dehydrogenase); B2RXH2;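 further: potency means the concentration at half of the fitted maximal effect; 0% = wells with enzyme and -100% = buffer wells without enzyme; nearly all actives have a fitted effect of over 50% in size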
Target sequence (B2RXH2 1-337 limits assumed): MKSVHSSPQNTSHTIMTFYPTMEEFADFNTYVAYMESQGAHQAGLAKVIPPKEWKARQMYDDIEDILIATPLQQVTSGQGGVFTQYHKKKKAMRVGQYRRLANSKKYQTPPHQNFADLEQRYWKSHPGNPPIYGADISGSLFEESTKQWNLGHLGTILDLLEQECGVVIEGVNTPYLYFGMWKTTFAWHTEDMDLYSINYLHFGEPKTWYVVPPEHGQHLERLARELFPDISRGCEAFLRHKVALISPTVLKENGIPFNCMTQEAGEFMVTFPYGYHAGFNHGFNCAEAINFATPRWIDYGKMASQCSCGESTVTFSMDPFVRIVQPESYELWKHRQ
Sfp inh: inhibitors of Bacillus subtilis Sfp phosphopantetheinyl transferase. Q9F4F7. Biochemical Sfp PPTase activity, qHTS. Potency, µM, inactives show largest response in the series, negative = inhibition, actives largely listed as inhibitors. 310,000 tested, 3.5% active. AID 1490; active means well fitted curve in the direction sought with a large enough effect; inconclusive means small, poorly fitted or top-dose-only effect, or another doubt; inactive means no such curve, though single readings can be large; an effect the other way counts as inactive or inconclusive;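 further: the enzyme is Sfp with the accession as filed and its product quenches rhodamine fluorescence; potency means the concentration at half of the fitted maximal effect; 0% = enzyme reaction without inhibitor and -100% = no enzyme wells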
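With Hepes-Na pH 7.6 buffer containing 10 mM MgCl2, Sfp (15 nM) modified BHQ-2-YbbR (12.5 uM) using rhodamine-CoA (5 uM). Two reads 30 minutes apart at 525/598 nm yielded each well's rate.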
RGS12 GoLoco inh: RGS12 GoLoco-Gai1 interaction inhibition. P63096. Gai1:RGS12 GoLoco peptide FP, rhodamine, 10 min. Potency, µM (doses to about 61.6 µM), without a hit: top-dose activity, negative = inhibition, actives largely listed as inhibitors. 230,000 tested, 0.44% active. AID 880; active means well fitted inhibition curve with a large enough effect, not every such curve was filed as active; inactive means no such curve, though single readings can be large or run the other way; further: potency means the concentration at half of the fitted maximal effect; nearly all actives have a fitted effect of over 30% in size
Target sequence (P63096 whole entry, looked up): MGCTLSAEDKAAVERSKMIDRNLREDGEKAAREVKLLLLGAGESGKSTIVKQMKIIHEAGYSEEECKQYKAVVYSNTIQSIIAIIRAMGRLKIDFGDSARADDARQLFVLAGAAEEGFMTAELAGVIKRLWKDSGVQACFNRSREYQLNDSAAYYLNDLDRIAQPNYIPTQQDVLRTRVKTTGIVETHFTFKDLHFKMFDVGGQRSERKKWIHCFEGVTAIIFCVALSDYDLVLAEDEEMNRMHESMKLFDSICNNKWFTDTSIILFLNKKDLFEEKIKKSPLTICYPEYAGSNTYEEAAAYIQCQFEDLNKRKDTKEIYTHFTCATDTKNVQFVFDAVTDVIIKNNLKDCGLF
* marks the source's active call; other numbers are inactive results; i = inactive; ? = inconclusive; . = no result shown; [ ] = another dose, or the depositor's remark. The list is not random: actives were taken first. Their share in the collection is about 8.5%. Unless noted, the call rests on the fitted dose curve; in most records, active means well fitted inhibition curve with a large enough effect (not every such curve was filed as active); inconclusive means small, poorly fitted or top-dose-only effect, or another doubt; inactive means no such curve, though single readings can be large or run the other way. Unless noted, on the % scale 0 is the no-effect control and ±100 the full control effect.

SMILES	Coupling enz	NPSR antagonist	ALDH1A1 block	KDM4E inh	Sfp inh	RGS12 GoLoco inh
Cc1ccc(N=C2C(=S)N(c3ccc(C)cc3)C(=N)N2/N=C/c2ccc(Cl)cc2)cc1	-2	-17%[46.1 µM]	?	-3%	40µM*	16%
COc1cc(/C=C/C(=O)NC(=O)c2ccccc2O)ccc1O	.	.	.	.	3%	.
CN(C)c1ccc(O)c2c1C[C@@H]1C[C@H]3C(N(C)C)C(=O)C(C(N)=O)=C(O)[C@@]3(O)C(=O)C1=C2O (stereo not given in full)	-17	.	-1%	?	2%	-2%
COc1ccccc1CNC(=O)/C=C/c1ccc(Br)o1	-5	-3%	13µM*	-12%	10µM*	5%
Cc1c(-c2ncn[nH]2)sc(C#N)c1-c1ccccc1	3	-36%	25µM*	-12%	-2%	-3%
COc1ccc(/C=C/CN2CCC(CO)(Cc3ccccc3Cl)CC2)cc1	1	-31%	0%	-4%	-6%	30%
CCOc1ccc(-c2cnc(NCc3cccc4ccccc34)n2CCOC)cc1	-1	.	.	.	56µM*	.
C=CCNC(=O)c1ccccc1NC(=O)C1CC(=O)N(C(C)C)C1 (stereo not given)	6	.	.	.	19%	.
COC(=O)C1=C(O)/C(=C\c2cc(C)n(-c3ccccc3C)c2C)N=C1C	-42*	-2%[46.1 µM]	?	?	45µM*	73%
Cc1ccccc1CS(=O)(=O)c1nnc([C@H](Cc2ccccc2)NC(=O)OC(C)(C)C)o1	-12	10µM*	14µM*	8%	7.9µM*	-17%
COc1ccc(C(=O)CSc2nc3ccccc3n2CC(=O)NC(C)(C)C)cc1	2	-9%[46.1 µM]	2.2µM*	-7%	5%	-4%
COc1ccc(-c2cc(C(F)(F)F)nc(SCC(=O)Nc3sc4c(c3C#N)CCC4)n2)cc1	1	-11%[46.1 µM]	?	?	-3%	20%
COc1ccc(CN2CCNC(=O)C2CC(=O)NCc2cc(C)n(C)n2)c(F)c1 (stereo not given)	-8	.	.	.	-3%	.
Cc1ccc(C2C(C#N)=C(N)Oc3cc(C)oc(=O)c32)o1 (stereo not given)	-1	47%	?	-13%	5%	1%
NC(=O)c1c(NC(=O)CSc2nnc(-c3ccccc3)n2CC2CCCO2)sc2c1CCC2 (stereo not given)	3	-22%[46.1 µM]	28µM*	-1%	-11%	11%
Fc1ccc(CSc2nnc(-c3cccnc3)n2Cc2ccco2)cc1	3	-7%[46.1 µM]	-5%	1%	40µM*	7%
O=C1c2ccccc2S(=O)(=O)N1CC(O)Cn1ccc2ccccc21 (stereo not given)	2	-18%[46.1 µM]	13µM*	0%	-7%	35%
Cc1ccc(S(=O)(=O)Nc2cc(C(F)(F)F)ccc2N2CCOCC2)c(C)c1	0	-34%	?	-25%	-9%	9%
Cc1nc(SCC(O)CCl)c([N+](=O)[O-])[nH]1 (stereo not given)	3	5%[46.1 µM]	14µM*	3%	14%	10%
CSC1=C(C#N)C(C)C2=C(CC(C)(C)CC2=O)N1 (stereo not given)	0	-15%[46.1 µM]	2%	-9%	8%	8%
COC(=O)c1ccc(C(=O)OC)c(NC(=O)CN2CCN(c3ccccc3OC)CC2)c1	2	-15%[46.1 µM]	?	-3%	-3%	-1%
CSc1ccccc1-n1nnnc1SCC(=O)Nc1cc(C)ccc1C	1	-21%[46.1 µM]	14µM*	0%	7%	2%
COc1cc(NC(=O)c2ccc3c(=O)n(Cc4ccco4)c(=S)[nH]c3c2)cc(OC)c1OC	0	-15%[46.1 µM]	1.3µM*	15%	?	7%
O=C(/C=C/c1ccc([N+](=O)[O-])cc1)Nc1cccnc1	-2	-19%[46.1 µM]	8.9µM*	-5%	-5%	16%
C(=C\CSc1nnnn1-c1ccccc1)/CSc1nnnn1-c1ccccc1	-1	-24%[46.1 µM]	0.1µM*	1%	0%	10%
SMILES	Coupling enz	NPSR antagonist	ALDH1A1 block	KDM4E inh	Sfp inh	RGS12 GoLoco inh
O=c1c2ccccc2nc(/C=C/c2cccnc2)n1CCc1ccccc1	-2	-37%	.	16µM*	-10%	0%
CCOC(=O)C1=C(c2ccccc2)NC(=S)NC1c1cc([N+](=O)[O-])ccc1OC (stereo not given)	.	-19%[46.1 µM]	4µM*	-6%	9%	-15%
CCCCNc1c(N)n(CC(C)C)c(=O)[nH]c1=O	-3	-14%	?	?	10%	7%
CSc1nn2c(C(F)(F)F)cc(C(F)(F)F)nc2c1C(=O)O	4	-11%[7.67 µM]	.	-6%	4%	7%
O=C(O)/C=C/c1ccc2c(-c3ccccc3)onc2c1	8	-21%	?	-9%	?	4%
CCN(CC(=O)Nc1cc(C)nn1-c1nc(C)cc(C)n1)Cc1ccccc1	-1	-24%[46.1 µM]	20µM*	1%	12%	4%
Cc1ccc(S(=O)(=O)N(c2ccccc2)C2CCS(=O)(=O)C2)cc1 (stereo not given)	2	?	-3%	3%	10%	0%
CC1(C)SC2[C@@H](N=CN3CCCCCC3)C(=O)N2[C@H]1C(=O)O (stereo not given in full)	.	.	.	.	-11%	-15%
O=c1ccsn1Cc1ccccc1	-3	-19%[46.1 µM]	?	5%	0.63µM*	-10%
Cc1ccc(CN2CCN(CCCc3ccccc3)CC2CCO)cc1 (stereo not given)	2	-11%	28µM*	8%	-7%	-9%
Cc1occc1C(=O)n1cnc2ccccc21	-3	-1%[46.1 µM]	6%	11%	-12%	-18%
N#CC(C#N)=C(N)/C(C#N)=C/c1cc(O)c(O)c(O)c1	.	.	?	.	40µM*	179%
CC1(C)CC(=O)C2=C(C1)NCN(Cc1ccccc1)C2	2	-19%[46.1 µM]	6%	9%	7%	11%
CN(C)c1ccc(-c2cncnc2-n2ccnc2)cc1	-6	.	?	.	-26%	-12%
CCOC(=O)c1ccccc1NC(=O)CSc1nc(N)cc(N)n1	4	9%[46.1 µM]	-8%	4%	9%	0%
COc1cccc(CNC(=O)c2ccccc2NC(=O)C2=C(C)OCCS2)c1OC	0	.	.	.	-14%	.
C/C(=N\OC(=O)c1c(-c2c(F)cccc2Cl)noc1C)c1nccs1	0	33%	?	-2%	3%	-8%
CC(C)(C)OC(=O)COc1cc(OCC(=O)OC(C)(C)C)c2c(=O)cc(-c3ccccc3)oc2c1	2	6.3µM*	-6%	2%	2%	7%
CC1(C)CC(N(Cc2ccco2)C(=O)Cc2ccccc2)CCO1 (stereo not given)	1	-11%[46.1 µM]	1%	-6%	16%	6%
Cc1ccc(NC(=O)c2ccc(NCc3ccc(F)cc3)nc2)cc1	1	-8%	?	10%	17%	11%
Cc1cc(OC(=O)c2ccco2)c2c(C)cc(=O)oc2c1	0	-5%[46.1 µM]	?	-1%	11%	6%
COC(=O)CSc1nnc(-c2ccccn2)n1Cc1ccco1	0	-2%[46.1 µM]	-3%	8%	-16%	2%
Cc1c(C(=O)OCC2CCCO2)[nH]c2c1C(=O)CC(c1ccc(N(C)C)cc1)C2 (stereo not given)	1	-4%[46.1 µM]	11µM*	-1%	-9%	-8%
